Screening data as filed in PubChem BioAssay.
Only a selection was taken, and hits are over-represented in it overall.
Dicer processing – inhibitors of human Dicer processing of pre-microRNA; Q9UPY3; cat-ELCCA pre-miR-21 Dicer processing, chemiluminescence; stronger effect = higher value; z-score at 25 µM; hit rate 6% among 47,000; in the data active = z-score above about 3, passing the limit was not always enough;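 note: plate controls were vehicle for no effect and no enzyme for full effect; higher signal means more uncleaved substrate so more Dicer inhibition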
* = called active by the depositor.

SMILES	Dicer processing
Cn1c(=O)c2c(nc(Sc3ccc(Cl)cc3)n2C)n(C)c1=O	3.1*
Cc1ccc(-c2cnc3c(-c4ccccc4)cnn3c2N)cc1	1.8
Nc1nc(SCCCC(=O)NCCO)nc2sc3c(c12)CCCC3	5.5*
Cn1c(Oc2ccc(F)cc2)nc2c1c(=O)n(Cc1ccccc1)c(=O)n2C	0.4
N#Cc1c(NC(=O)c2ccccc2)sc2c1CCCCC2	3.2*
Nc1cccc(-c2csc(N)n2)c1	-1.3
O=C(O)CSc1nc2ccccc2n1Cc1ccccc1	-1.6
CC1(C)OC(=O)c2ccccc2-c2ccccc21	0.83
Cc1ccc(/C(O)=C2\C(=O)C(=O)N(CCN3CCOCC3)C2c2ccc(C)o2)cc1 (configuration not stated)	0.1
Cc1oc(C(=O)NN)nc1-c1ccccc1	-0.03
COc1ccc(OC)c(CN2CCN(Cc3ccc(SC)cc3)CC2)c1	2.2
CCOC(=O)C1=NN(c2ccccc2)C2(C(=O)c3ccccc3C2=O)C1c1ccc(C)cc1 (configuration not stated)	-0.57
N#Cc1c(SCC(=O)Nc2nccs2)nc(N2CCOCC2)c2c1CCCC2	-0.85
O=C1C2ON(c3ccccc3)C(c3ccco3)C2C(=O)N1c1ccc(Br)cc1 (configuration not stated)	0.66
Cc1csc(-c2nc(-c3ccc(C(F)(F)F)cc3)no2)c1	-0.18
CCCOc1ccc(C2c3c(oc4ccccc4c3=O)C(=O)N2c2ccc(C)cn2)cc1 (configuration not stated)	2.5
Cc1ccc(C(C2=C(O)CC(C)(C)CC2=O)C2C(=O)CC(C)(C)CC2=O)o1 (configuration not stated)	-0.3
O=C(N/N=C/c1ccc(F)cc1)N/N=C/c1ccc(F)cc1	0.38
CSc1c(C#N)c(-c2ccc(Cl)cc2)nn1C(=O)c1ccccc1Cl	-1.4
O=C(Nc1nccs1)c1cc2ccccc2o1	-3.5
Cc1nc(C)c(-c2csc(Nc3ccccc3)n2)s1	5.1*
Cc1cc(=O)oc2c1c(C)nn2-c1ccc(C(=O)O)cc1	-0.99
O=S(=O)(c1ccc2ccccc2c1)N1CC=C(c2ccccc2)CC1	-0.32
C/C(=N\NC1=NCCCN1)c1ccccc1	-0.91
Cc1nn(-c2ccccc2)cc1/C=N/NC(=O)Cn1nc2n(c1=O)-c1ccccc1SC2	1.4
SMILES	Dicer processing
Cc1oc2cc(O)ccc2c(=O)c1Oc1ccc(Cl)cc1	0.45
Cn1c(SCC(=O)c2c[nH]c3ccccc23)nnc1-c1cccs1	2.6
CCOC(=O)c1[nH]c(C(=O)O)c(CC)c1C	-0.04
CCOC(=O)NC(=S)Nc1ccc(C(C)(C)C)cc1NC(=S)NC(=O)OCC	1.5
CC(C)(C)c1ccc(-c2nc(NC(=O)CSc3ncn[nH]3)ns2)cc1	7.1*
CCOC(=O)/C(=N\O)C1=CSC2=NNC(C)(C)N12	-1.6
CCCNC(=O)O/N=C(\N)c1c(-c2c(Cl)cccc2Cl)noc1C	4.5*
COc1ccc(OC)c(S(=O)(=O)c2cc(C)c(F)c(C)c2)c1	-0.9
O=C(NC(=O)c1ccc(F)c(Cl)c1)NC1CC1	-0.28
CCn1c(=S)ccc2cc(C)ccc21	0.98
CCOC(=O)Oc1ccc2c(=O)c(Oc3ccc(C(C)(C)C)cc3)coc2c1	1.5
CCCOc1ccccc1C1Nc2ccccc2NC2=C1C(=O)CC(C)(C)C2 (configuration not stated)	2.4
Cn1c(C2COc3ccccc3O2)n[nH]c1=S (configuration not stated)	0.45
Cc1ccc(-c2nc3ccccc3o2)cc1N	-0.44
N#C/C(=N\O)C(=O)c1ccc(Cl)cc1	-1.6
CC(C)NC(=O)c1ccccc1-c1ccccc1C(=O)NC(C)C	0.13
CCOC(=O)C1=C(C)NC2=C(C(=O)CC(C)(C)C2)C1c1cccc(O)c1 (configuration not stated)	-1.4
CCc1ccc(S(=O)(=O)Nc2ccc3oc4c(c3c2)CCCC4)cc1	2.1
CCOC(=O)c1ccc(NC(=S)NN)cc1	3.5*
COc1c(Cl)cccc1-c1cn2ccccc2n1	-1.6
CCOC(=O)c1sc(N)c(C#N)c1C	1.9
CCOC(=O)c1cc(S(=O)(=O)C(C)C)c(SC)s1	3.8*
COc1ccc(Nc2c(Cl)cc(OC)cc2Cl)cc1	3.4
Cc1cc2cc(N(C(=O)c3ccncc3)S(=O)(=O)c3cc(C)c(C)cc3C)ccc2o1	-0.81
O=[N+]([O-])c1ccc(C2CNC(c3cccc([N+](=O)[O-])c3)O2)cc1 (configuration not stated)	0.75
SMILES	Dicer processing
O=C(CSC1CC(=O)N(c2ccccc2)C1=O)Nc1ccc(Cl)cc1 (configuration not stated)	-1.4
O=C(NCCNC(=O)c1cnccn1)c1cnccn1	-0.09
COc1ccc(C2NC(c3ccc(OC)cc3)C(C)C(=O)C2C)cc1 (configuration not stated)	-0.54
O=C1CCOc2cc3c(cc21)C(=O)CCO3	3.6*
COc1cccc(C2Nc3ccc(C)cc3-c3cc(C)nn32)c1OC (configuration not stated)	1.9
COC(=O)c1cc(Cl)cc(Cl)c1	-0.99
O=C(CSc1nc(O)cc(=O)n1-c1ccccc1F)N1CCc2ccccc21	5.5*
CCOc1ccc(OCc2ccc(C(=O)NC(C)(C)C)o2)cc1	3.4*
c1csc(-c2nnc3n2C2(CCCC2)Cc2ccccc2-3)c1	0.48
Cc1cccc(-c2nc(N)nc(N)n2)c1	-0.46
CCCCSC1=C(C#N)C(=O)NC(CCC)S1 (configuration not stated)	5.4*
CCOC(=O)c1cnc(Nc2ccccc2)nc1C(F)(F)F	-0.23
NC(=S)CS(=O)(=O)c1cccs1	-2.7
COc1cc2c(cc1OC)C(/C=C1\SC(C(=O)c3cccs3)=NN1c1ccc(C)cc1)=NCC2	0.72
CCCCCOCC1CC2(CC(C)(c3csc(Nc4ccccc4)n3)OC2=O)C(=O)O1 (configuration not stated)	-0.43
O=C(O)CCN(Cc1ccco1)S(=O)(=O)c1cccc2nsnc12	-0.66
Cc1nc2ccc(N3NOC=C3O)cc2s1	1.2
Cc1ccc(/C(O)=C2\C(=O)C(=O)N(CCN3CCOCC3)C2c2cccs2)cc1 (configuration not stated)	2.6
Cc1ccc(NNC(=O)CCc2ccccc2)cc1C	3.5*
